Results reported in PubChem BioAssay (NCI).
This is part of a sample that, as a whole, favours compounds with a hit. Of some 83,000 tested, about 20% had one in any assay.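 Each cell line was grown in a 96-well plate and treated with one concentration of compound for 48 hours. Values below 10 were considered active.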 Values without a mark were called inactive. Active and inactive are the calls of the source.

How the values were obtained:
Assay in all cases: NCI-60 one-dose screen, 48 h (100 = growth as untreated, 0 = no growth, -100 = all killed)
Details in all cases: 10 µM unless noted
HCT-15 colon = test system: HCT-15 colon
HT29 colon = test system: HT29 colon
SNB-75 CNS = test system: SNB-75 CNS
SNB-19 CNS = test system: SNB-19 CNS
U251 CNS = test system: U251 CNS
PC-3 prostate = test system: PC-3 prostate
SK-MEL-5 melanoma = test system: SK-MEL-5 melanoma
UACC-62 melanoma = test system: UACC-62 melanoma
LOX IMVI melanoma = test system: LOX IMVI melanoma
SK-MEL-28 melanoma = test system: SK-MEL-28 melanoma
SK-MEL-2 melanoma = test system: SK-MEL-2 melanoma
EKVX NSCLC = test system: EKVX NSCLC
SN12C renal = test system: SN12C renal
UO-31 renal = test system: UO-31 renal
TK-10 renal = test system: TK-10 renal
ACHN renal = test system: ACHN renal
CAKI-1 renal = test system: CAKI-1 renal
A498 renal = test system: A498 renal
CCRF-CEM leukemia = test system: CCRF-CEM leukemia
MOLT-4 leukemia = test system: MOLT-4 leukemia

| Compound | growth (HCT-15 colon) | growth (HT29 colon) | growth (SNB-75 CNS) | growth (SNB-19 CNS) | growth (U251 CNS) | growth (PC-3 prostate) | growth (SK-MEL-5 melanoma) | growth (UACC-62 melanoma) | growth (LOX IMVI melanoma) | growth (SK-MEL-28 melanoma) | growth (SK-MEL-2 melanoma) | growth (EKVX NSCLC) | growth (SN12C renal) | growth (UO-31 renal) | growth (TK-10 renal) | growth (ACHN renal) | growth (CAKI-1 renal) | growth (A498 renal) | growth (CCRF-CEM leukemia) | growth (MOLT-4 leukemia) |
| --- | --- | --- | --- | --- | --- | --- | --- | --- | --- | --- | --- | --- | --- | --- | --- | --- | --- | --- | --- | --- |
| COc1ccc(OC)c(/C=C2\Oc3cc(OCCN4CCC(Cc5ccccc5)CC4)ccc3C2=O)c1 | 24.3% | 21.4% | 72.6% | 98.8% | 81.2% | 78% | 75.2% | 92.8% | 56.1% | 89.5% | 105% | 75.6% | 80.8% | 53.8% | 97.7% | 99.7% | 61.4% | 88.6% | 75.6% | 62.4% |
| CC([C@H]1CCC2C3CCC4C(=O)C(NC=O)=CC[C@]4(C)C3CC[C@@]21C)N(C)C (stereo partly drawn) | -37.1% (active) | -20.2% (active) | 34.1% | 76% | 25.6% | 27.4% | -56% (active) | -39.7% (active) | -37.2% (active) | -70.1% (active) | 82.3% | 30.5% | 42% | -65% (active) | 84.1% | 58.2% | 57.6% | 65.1% | 28.7% | 41.2% |
| O=C1CCC/C=C\C[C@H]2C=CC(=O)/C2=C/C[C@H](CCc2cccc(C(F)(F)F)c2)O1 | -10.8% (active) | -31.9% (active) | 15.2% | -17.1% (active) | -93% (active) | -20.7% (active) | -82.8% (active) | -45.9% (active) | -72.6% (active) | -39.5% (active) | -57.2% (active) | -47.6% (active) | -37.9% (active) | -95.5% (active) | -68.9% (active) | -85.1% (active) | 12.5% | -79.7% (active) | 4.33% (active) | -18.6% (active) |
| COc1cccc(-c2nc(-c3ccc(NC(=O)OC(C)C)cc3)[nH]c2-c2ccnc(Br)c2)c1 | 4.09% (active) | 18.3% | 23.6% | 40.3% | 32.7% | 17.5% | 21.9% | 9.86% (active) | 2.73% (active) | 37.7% | 25.6% | 27.6% | 30.8% | – | 48.6% | 14.5% | 28% | -4.13% (active) | 18.3% | 10.3% |
| COc1ccc2sc3c(NCCCNCCO)nc4ccccc4c3c(=O)c2c1 | 44% | -39.2% (active) | 65.9% | 66.8% | 32.2% | 62.3% | 81.4% | 85% | -99.1% (active) | 70.6% | 102% | 67.2% | 62% | – | 75% | 57.7% | 44% | 38.1% | 2.35% (active) | 16.4% |
| O=C(/C=C/c1ccc([N+](=O)[O-])o1)NNC(=O)c1cc2ccccc2cc1O | -62.7% (active) | 7.4% (active) | 45.7% | 33.5% | 17.5% | 38.4% | -86.9% (active) | -99.1% (active) | -10.5% (active) | -46.1% (active) | -50.9% (active) | 38.6% | 7.5% (active) | 2.06% (active) | 19.3% | -82% (active) | 22.5% | -51% (active) | 6.58% (active) | 3.05% (active) |
| O=c1ccn(Cc2cn(-c3c4ccccc4nc4ccccc34)nn2)c(=O)[nH]1 | 91.6% | 104% | 102% | 94.1% | 89.5% | 97.5% | 91.3% | 91.4% | 74.2% | 102% | 98% | 103% | 92.7% | 88% | 93.8% | 95.4% | 96.8% | 81.8% | 83.9% | 79.5% |
| Cc1nn(-c2ccccc2)c(-n2ccnc2)c1/C=N/Nc1nc(-c2ccc(Cl)c(Cl)c2)cs1 | 23.8% | 17.1% | -2.39% (active) | 46% | 53.1% | 28.8% | 26.5% | 71.4% | 20.1% | 58.1% | 83.7% | 30.8% | 31.3% | 49.6% | 2.74% (active) | 39.9% | 24.9% | 43.5% | 26.1% | 32.3% |
| CCCCn1c(=O)c(-c2cc(-c3ccc(Cl)cc3)nc(-c3ccc(Cl)cc3)c2)cc2cc(C)ccc21 | 101% | 101% | 98.5% | 98.8% | 106% | 97.2% | 104% | 89.7% | 98.5% | 107% | 118% | 101% | 92.2% | – | 98.7% | 107% | 94.8% | 103% | 101% | 105% |
| Cc1cccc2c3c(sc12)C(c1ccc(Cl)cc1)C(C#N)=C(N)O3 (stereo not drawn) | 10.3% | 6.24% (active) | 4.24% (active) | 27.6% | 27.2% | 16.2% | 27.1% | 17.6% | 18.4% | 58.6% | 45.7% | 44.5% | 25.2% | – | 71.7% | 25.2% | 8.51% (active) | -6.58% (active) | 13.2% | 11.9% |
| COc1cc(CCC[P+](c2ccccc2)(c2ccccc2)c2ccccc2)c(OC)c(OC)c1OC | 68.2% | 112% | 29.7% | 78% | 77.7% | 75.6% | 76% | 31.1% | 79.2% | 74.4% | 80.5% | 72.7% | 77.5% | 43.7% | 91% | 83.4% | 39.7% | -6.09% (active) | 65% | 57.6% |
| COc1cc(Nc2nc(NCCN)nc3cc[nH]c(=O)c23)cc(OC)c1 | 102% | 73.6% | 90.3% | 102% | 85.8% | 113% | 81.6% | 57.2% | 51.8% | 102% | 30.8% | 87.5% | 70.3% | – | 95.3% | 99% | 94.1% | 111% | 68.6% | 74.4% |
| COc1ccc(/C=C2\Oc3cc(OCCN4CCC(Cc5ccccc5)CC4)ccc3C2=O)cc1OC | 33.5% | 21.7% | 80.8% | 92.6% | 70.9% | 78.1% | 42.7% | 74.4% | 7.25% (active) | 81.5% | 104% | 70.4% | 65.6% | – | 95.3% | 96.8% | 74.2% | 69.7% | 55.9% | 46.7% |
| COc1ccc(/C=C/c2c(C(=O)/C=C/c3ccc(C(F)(F)F)cc3)c(C)nc3ccccc23)cc1 | -20.2% (active) | 7.38% (active) | 25.6% | -43.1% (active) | -69% (active) | -23.4% (active) | -79.9% (active) | -29% (active) | -91.2% (active) | -50.7% (active) | -12.1% (active) | -18.7% (active) | -42.9% (active) | – | -14% (active) | -94.3% (active) | -38% (active) | -66.3% (active) | 7.64% (active) | 6.21% (active) |
| Cc1nc2ccccc2c(/C=C/c2ccc(Cl)cc2)c1C(=O)/C=C/c1cccs1 | 52.1% | 52.8% | 56.7% | 86.7% | 77.5% | 54% | 76.6% | 68.4% | 79.6% | 95.7% | 90.9% | 80.9% | 72% | 54.3% | 125% | 78.3% | 46.2% | 40.9% | 59.6% | 54.7% |
| N#Cc1ccc(NC(=O)c2sc3nc4c(cc3c2N)C(=O)CCC4)cc1 | 101% | 84.9% | 113% | 102% | 106% | 107% | 92.6% | 99.3% | 112% | 106% | 83% | 93.6% | 98.3% | 104% | 65.9% | 108% | 93.3% | 79.6% | 99.8% | 115% |
